Experimental findings from the supplement of paper PMC9942566 are described below.

The structures appear in SMILES notation. ± gives the standard deviation of the averaged measurements.

For this experiment, the system named is Serratia marcescens K904 PosmB-luxCDABE reporter (pMQ747). Nature of the experiment: PosmB-lux reporter fold induction (RLU/OD600 relative to no-compound control), highest over Biolog concentrations; higher = stronger reporter activation. The settings on record: ΔrcsB mutant CMS5177; 4 h. The method, then: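 Serratia marcescens K904 (wild type) or its isogenic ΔrcsB mutant, carrying the Rcs-dependent PosmB-luxCDABE reporter plasmid pMQ747, was grown in LB at OD600 0.1 in Biolog Phenotype MicroArray plates PM11-20 for 4 h at 30-32°C. Each compound is present at 3-4 proprietary concentrations (not stated); per the Fig. S1 legend the value given is the highest fold over those wells. Three independent trials.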
Take `CO[C@@]1(NC(=O)Cc2cccs2)C(=O)N2C(C(=O)O)=C(COC(N)=O)CS[C@@H]21` [Cefoxitin] (Biolog plate: PM14, well positions: E1-4): the “PosmB-lux reporter fold induction” value worked out at 1.2 ± 0.19.
Next, `CO/N=C(\C(=O)N[C@@H]1C(=O)N2C(C(=O)O)=C(COC(N)=O)CS[C@H]12)c1ccco1` [Cefuroxime] (Biolog plate: PM13, well positions: D1-4): 1.42 ± 0.51; `CN(C)c1ccc(O)c2c1C[C@H]1C[C@H]3[C@H](N(C)C)C(O)=C(C(N)=O)C(=O)[C@@]3(O)C(O)=C1C2=O` [Minocycline] (Biolog plate: PM11, well positions: C9-12): 1.8 ± 0.42; `CN[C@H](CC(C)C)C(=O)N[C@H]1C(=O)N[C@@H](CC(N)=O)C(=O)N[C@H]2C(=O)N[C@H]3C(=O)N[C@H](C(=O)N[C@H](C(=O)O)c4cc(O)cc(O)c4-c4cc3ccc4O)[C@H](O)c3ccc(c(Cl)c3)Oc3cc2cc(c3O[C@@H]2O[C@H](CO)[C@@H](O)[C@H](O)[C@H]2O[C@H]2C[C@](C)(N)[C@H](O)[C@H](C)O2)Oc2ccc(cc2Cl)[C@H]1O` [Vancomycin] (Biolog plate: PM12, well positions: C5-8): 1.21 ± 0.36.
In the case of `C[C@@H]1NC(=O)[C@@H](N)CNC(=O)[C@H](C2CCNC(=N)N2)NC(=O)/C(=C/NC(N)=O)NC(=O)[C@H](CNC(=O)CC(N)CCCN)NC1=O.N=C1NCC[C@H]([C@@H]2NC(=O)/C(=C/NC(N)=O)NC(=O)[C@H](CNC(=O)C[C@@H](N)CCCN)NC(=O)[C@H](CO)NC(=O)[C@@H](N)CNC2=O)N1` [Capreomycin] (Biolog plate: PM11, well positions: D1-4), the “PosmB-lux reporter fold induction” value came to 1.09 ± 0.081.
As to `N[C@H](CO)C(=O)O` [D-serine] (Biolog plate: PM17, well positions: A2-4), the “PosmB-lux reporter fold induction” value stood at 1.12 ± 0.081.
For `CN(C)[C@@H]1C(O)=C(C(=O)NCN2CCCC2)C(=O)[C@@]2(O)C(O)=C3C(=O)c4c(O)cccc4[C@@](C)(O)[C@H]3C[C@@H]12` [Rolitetracycline] (Biolog plate: PM13, well positions: D9-12) the value was 1.73 ± 0.11; for `CCn1nc(C(=O)O)c(=O)c2cc3c(cc21)OCO3` [cinoxacin] (Biolog plate: PM16, well positions: D9-12), 16.4 ± 3.4.
As for `Nc1ccc(S(=O)(=O)Nc2ncccn2)cc1` [Sulfadiazine] (Biolog plate: PM12, well positions: E5-8), the “PosmB-lux reporter fold induction” value worked out at 1.84 ± 0.29.
`Nc1c2ccccc2nc2ccccc12` [9-Aminoacridine] (Biolog plate: PM14, well positions: B1-4): the “PosmB-lux reporter fold induction” value came out at 1.19 ± 0.19.
Next, `CN(C)C(=O)/N=N/C(=O)N(C)C` [diamide] (Biolog plate: PM16, well positions: D5-8): 2.26 ± 0.64; `c1ccc(-c2nn(-c3ccccc3)[n+](-c3cccc4ccccc34)n2)cc1` [tetrazolium violet] (Biolog plate: PM20, well positions: B9-12): 0.262 ± 0.11; `CN(C)[C@@H]1C(O)=C(C(N)=O)C(=O)[C@@]2(O)C(O)=C3C(=O)c4c(O)cccc4[C@@](C)(O)[C@H]3C[C@@H]12` [Tetracycline] (Biolog plate: PM12, well positions: A5-8): 1.12 ± 0.097.
For `Oc1c(Cl)cc(Cl)c(Cl)c1Cc1c(O)c(Cl)cc(Cl)c1Cl` [hexa-chlorophene] (Biolog plate: PM20, well positions: E9-12) the value was 0.997 ± 0.31.
For `CN[C@@H]1[C@H](O[C@H]2[C@H](O[C@H]3[C@H](O)[C@@H](O)[C@H](NC(=N)N)[C@@H](O)[C@@H]3NC(=N)N)O[C@@H](C)[C@]2(O)CO)O[C@@H](CO)[C@H](O)[C@H]1O` [dihydro-streptomycin] (Biolog plate: PM19, well positions: G5-8) the value was 0.97 ± 0.18; for `c1cnc2c(c1)ccc1cccnc12` [1,10-Phenanthroline] (Biolog plate: PM15, well positions: C9-12), 1.32 ± 0.23; for `CN[C@@H]1[C@H](O[C@H]2[C@H](O[C@H]3[C@H](O)[C@@H](O)[C@H](N=C(N)N)[C@@H](O)[C@@H]3N=C(N)N)O[C@@H](C)[C@]2(O)C=O)O[C@@H](CO)[C@H](O)[C@H]1O` [streptomycin] (Biolog plate: PM16, well positions: E1-4), 1.98 ± 0.69.
On to `CCCCC(CC)CNC(=N)NC(=N)NCCCCCCNC(=N)NC(=N)NCC(CC)CCCC` (stereo not given) [Alexidine] (Biolog plate: PM15, well positions: E1-4), for which the “PosmB-lux reporter fold induction” value was 1.92 ± 0.13.
In the case of `CCn1cc(C(=O)O)c(=O)c2cc(F)c(N3CCNC(C)C3)c(F)c21` (stereo not given) [Lomefloxacin] (Biolog plate: PM11, well positions: B9-12), the “PosmB-lux reporter fold induction” value was determined as 1.19 ± 0.24.
Next, `CO/N=C(\C(=O)N[C@@H]1C(=O)N2C(C(=O)O)=C(COC(C)=O)CS[C@H]12)c1csc(N)n1` [cefotaxime] (Biolog plate: PM16, well positions: A2-4): 1.11 ± 0.047.
For `Cc1ccccc1C(OCCN(C)C)c1ccccc1` (stereo not given) [orphenadrine] (Biolog plate: PM20, well positions: B1-4) the value was 1.4 ± 0.12; for `CC(C(=O)O)c1cccc(C(=O)c2ccccc2)c1` (stereo not given) [ketoprofen (an NSAID)] (Biolog plate: PM18, well positions: A2-4), 1 ± 0.37.
With `CC1(C)S[C@@H]2[C@H](NC(=O)Cc3ccccc3)C(=O)N2[C@H]1C(=O)O` [Penicillin G] (Biolog plate: PM12, well positions: A2-4), the “PosmB-lux reporter fold induction” value was found to be 1.02 ± 0.19.
For `CO[C@@H]1[C@@H](OC(N)=O)[C@@H](O)[C@H](Oc2ccc3c(O)c(NC(=O)c4ccc(O)c(CC=C(C)C)c4)c(=O)oc3c2C)OC1(C)C` [Novobiocin] (Biolog plate: PM12, well positions: D9-12) the value was 2.74 ± 1.3; for `CCC(C)CCCC(=O)N[C@@H](CCN)C(=O)N[C@H](C(=O)N[C@@H](CCN)C(=O)N[C@H]1CCNC(=O)[C@H]([C@@H](C)O)NC(=O)[C@H](CCN)NC(=O)[C@H](CCN)NC(=O)[C@H](CC(C)C)NC(=O)[C@@H](CC(C)C)NC(=O)[C@H](CCN)NC1=O)[C@@H](C)O` (stereo not given in full) [Colistin] (Biolog plate: PM11, well positions: C5-8), 1.1 ± 0.22.
For `NC(=O)N/N=C/c1ccc([N+](=O)[O-])o1` [5-Nitro-2-furaldehyde semicarbazone] (Biolog plate: PM15, well positions: E5-8), the “PosmB-lux reporter fold induction” value came out at 3.61 ± 0.9.
Regarding `CCN(CC)CC(=O)Nc1c(C)cccc1C` [lidocaine] (Biolog plate: PM18, well positions: D9-12), the “PosmB-lux reporter fold induction” value turned out to be 0.721 ± 0.15.
`O=c1ccc2ccccc2o1` [coumarin] (Biolog plate: PM19, well positions: A9-12): the “PosmB-lux reporter fold induction” value is 0.853 ± 0.16.
Next, `CC(C)(C)CC(C)(C)c1ccc(OCCOCC[N+](C)(C)Cc2ccccc2)cc1` [Benzethonium chloride] (Biolog plate: PM12, well positions: E9-12): 1.69 ± 0.07; `CO[C@H]1C[C@H](O[C@H]2[C@H](C)[C@@H](O[C@@H]3O[C@H](C)C[C@H](N(C)C)[C@H]3OC(C)=O)[C@@H](C)C[C@@]3(CO3)C(=O)[C@H](C)[C@@H](OC(C)=O)[C@@H](C)[C@@H](C)OC(=O)[C@@H]2C)O[C@@H](C)[C@@H]1OC(C)=O` [troleandomycin] (Biolog plate: PM20, well positions: H9-12): 2.33 ± 1.1; `COc1ccc(CO)cc1OC` [3,4-Dimethoxy-benzyl alcohol] (Biolog plate: PM15, well positions: F1-4): 1.65 ± 0.64.
For `CCc1cc(C(N)=S)ccn1` [ethionamide] (Biolog plate: PM17, well positions: B9-12) the value was 0.857 ± 0.29; for `NC(=O)c1cc[n+](CC2=C(C(=O)[O-])N3C(=O)[C@@H](NC(=O)[C@@H](c4ccccc4)S(=O)(=O)O)[C@H]3SC2)cc1` [cefsulodin] (Biolog plate: PM17, well positions: H1-4), 1.35 ± 0.096; for `C[C@@H]1O[C@@H]1P(=O)(O)O` [Phosphomycin] (Biolog plate: PM16, well positions: A5-8), 1.57 ± 0.24.
Consider `O=C(N[C@H](CO)[C@H](O)c1ccc([N+](=O)[O-])cc1)C(Cl)Cl` [Chloramphenicol] (Biolog plate: PM11, well positions: F1-4), for which the “PosmB-lux reporter fold induction” value worked out at 1.56 ± 0.59.
Next, `CCN(CC)CCOC(=O)c1ccc(N)cc1` [Procaine] (Biolog plate: PM15, well positions: A2-4): 1.04 ± 0.067; `CC(=O)O[C@H]1C[C@@]2(C)[C@@H](C[C@@H](O)[C@H]3[C@@]4(C)CC[C@@H](O)[C@@H](C)[C@@H]4CC[C@@]32C)/C1=C(\CCC=C(C)C)C(=O)O` [Fusidic acid] (Biolog plate: PM15, well positions: C5-8): 1.43 ± 0.16.
Next, `CN[C@@H]1[C@@H](O)[C@@H](O[C@@H]2[C@@H](O)[C@H](O[C@H]3OC(CN)=CC[C@H]3N)[C@@H](N)C[C@H]2N)OC[C@]1(C)O` [Sisomicin] (Biolog plate: PM12, well positions: D1-4): 1.29 ± 0.5; `CO[C@H]1/C=C/O[C@@]2(C)Oc3c(C)c(O)c4c(O)c(cc(O)c4c3C2=O)NC(=O)/C(C)=C\C=C\[C@H](C)[C@H](O)[C@@H](C)[C@@H](O)[C@@H](C)[C@H](OC(C)=O)[C@@H]1C` [rifamycin SV] (Biolog plate: PM16, well positions: E9-12): 35.4 ± 1.7; `CC1(C)S[C@@H]2[C@H](NC(=O)C(C(=O)O)c3ccccc3)C(=O)N2[C@H]1C(=O)O` (stereo not given in full) [Carbenicillin] (Biolog plate: PM14, well positions: G5-8): 1.05 ± 0.096.
